Data reported in the supplement of paper PMC10849652.
Of roughly 7,900 targets only a part is listed; those with a hit were picked by preference. About 0.6% of all pairs of compound and target were hits. A number with no mark means an inactive call.

Assays:
Test in all cases: log2 fold change, soluble protein after heating vs DMSO (PISA); higher = thermal stabilisation; K562 cells, 10 uM, 30 min; active = over 0.2 and 3.5 SD of the protein, either way, in both replicates (recomputed)
[1] = compound: Cc1ccc(NC(=O)c2ccc(CN3CC[C@H](N(C)C)C3)c(C(F)(F)F)c2)cc1Nc1nccc(-c2cncnc2)n1 [bafetinib]
In short: (§1)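 K562 cells at 2×10^6 cells/mL were given 10 μM compound for 30 min. Aliquots then went through 3 min of heating across 48°C-58°C, were pooled, and were extracted in PBS with 0.5% NP-40 at 4°C, and the supernatant after 21,000xg for 90 min was quantified by TMTpro 16plex LC-MS/MS with channel sums equalised. Thermal stability relative to control samples, from duplicates, is given as log2 fold change.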

[2] = compound: Cc1cccc(CC(=O)N2CCc3c2ccc(-c2cn(C)c4ncnc(N)c24)c3F)n1
In short: as §1

[3] = compound: Cc1cn(-c2cc(NC(=O)c3ccc(C)c(Nc4nccc(-c5cccnc5)n4)c3)cc(C(F)(F)F)c2)cn1 [nilotinib]
In short: as §1

[4] = compound: Cc1nc(Nc2n[nH]c3c2CN(C(=O)N[C@H](CN(C)C)c2ccccc2)C3(C)C)c2sccc2n1
In short: as §1

[5] = compound: Cc1nc(Nc2ncc(C(=O)Nc3c(C)cccc3Cl)s2)cc(N2CCN(CCO)CC2)n1 [dasatinib]
In short: as §1

[6] = compound: Cc1ncc(-c2ccnc(Nc3ccc(S(C)(=O)=O)cc3)n2)n1C(C)C
In short: as §1

[7] = compound: Cn1cc(-c2ccc3c(c2)CCN3C(=O)Cc2cccc(C(F)(F)F)c2)c2c(N)ncnc21
In short: as §1

[8] = compound: Cn1cc(-c2ccc3nnc(C(F)(F)c4ccc5ncccc5c4)n3n2)cn1
In short: as §1

[9] = compound: Cn1cncc1[C@@](N)(c1ccc(Cl)cc1)c1ccc2c(c1)c(-c1cccc(Cl)c1)cc(=O)n2C [tipifarnib]
In short: as §1

[10] = compound: FC(F)(F)c1ccc(/C=C/c2nc(COc3ccc(CCCCn4ccnn4)cc3)co2)cc1 [mubritinib]
In short: as §1

Chain of UniProt Q9BRX2 (Q9BRX2 whole entry, looked up): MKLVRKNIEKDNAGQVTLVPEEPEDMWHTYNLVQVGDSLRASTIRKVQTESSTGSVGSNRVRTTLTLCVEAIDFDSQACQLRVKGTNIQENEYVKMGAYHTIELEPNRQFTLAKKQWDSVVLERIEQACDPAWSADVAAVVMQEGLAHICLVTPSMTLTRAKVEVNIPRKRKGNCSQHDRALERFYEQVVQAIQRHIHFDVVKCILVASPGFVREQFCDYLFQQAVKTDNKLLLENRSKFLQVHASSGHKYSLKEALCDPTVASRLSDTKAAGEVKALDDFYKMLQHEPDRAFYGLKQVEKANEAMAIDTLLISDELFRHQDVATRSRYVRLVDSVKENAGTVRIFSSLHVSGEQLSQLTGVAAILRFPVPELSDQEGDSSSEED
Chain of UniProt P40425 (P40425 whole entry, looked up): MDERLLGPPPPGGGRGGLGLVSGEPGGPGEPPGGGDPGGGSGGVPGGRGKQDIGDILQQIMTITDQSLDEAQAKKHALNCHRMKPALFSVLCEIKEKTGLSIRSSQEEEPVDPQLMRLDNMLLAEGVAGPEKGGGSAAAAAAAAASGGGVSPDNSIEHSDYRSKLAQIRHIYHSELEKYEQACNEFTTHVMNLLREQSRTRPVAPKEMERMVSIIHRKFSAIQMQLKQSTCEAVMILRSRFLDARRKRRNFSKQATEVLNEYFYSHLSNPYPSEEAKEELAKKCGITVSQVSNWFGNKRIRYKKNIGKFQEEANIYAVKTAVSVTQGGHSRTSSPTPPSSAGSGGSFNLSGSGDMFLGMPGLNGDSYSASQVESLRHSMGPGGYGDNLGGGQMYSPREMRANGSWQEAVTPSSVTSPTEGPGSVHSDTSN
Chain of UniProt P28340 (P28340 whole entry, looked up): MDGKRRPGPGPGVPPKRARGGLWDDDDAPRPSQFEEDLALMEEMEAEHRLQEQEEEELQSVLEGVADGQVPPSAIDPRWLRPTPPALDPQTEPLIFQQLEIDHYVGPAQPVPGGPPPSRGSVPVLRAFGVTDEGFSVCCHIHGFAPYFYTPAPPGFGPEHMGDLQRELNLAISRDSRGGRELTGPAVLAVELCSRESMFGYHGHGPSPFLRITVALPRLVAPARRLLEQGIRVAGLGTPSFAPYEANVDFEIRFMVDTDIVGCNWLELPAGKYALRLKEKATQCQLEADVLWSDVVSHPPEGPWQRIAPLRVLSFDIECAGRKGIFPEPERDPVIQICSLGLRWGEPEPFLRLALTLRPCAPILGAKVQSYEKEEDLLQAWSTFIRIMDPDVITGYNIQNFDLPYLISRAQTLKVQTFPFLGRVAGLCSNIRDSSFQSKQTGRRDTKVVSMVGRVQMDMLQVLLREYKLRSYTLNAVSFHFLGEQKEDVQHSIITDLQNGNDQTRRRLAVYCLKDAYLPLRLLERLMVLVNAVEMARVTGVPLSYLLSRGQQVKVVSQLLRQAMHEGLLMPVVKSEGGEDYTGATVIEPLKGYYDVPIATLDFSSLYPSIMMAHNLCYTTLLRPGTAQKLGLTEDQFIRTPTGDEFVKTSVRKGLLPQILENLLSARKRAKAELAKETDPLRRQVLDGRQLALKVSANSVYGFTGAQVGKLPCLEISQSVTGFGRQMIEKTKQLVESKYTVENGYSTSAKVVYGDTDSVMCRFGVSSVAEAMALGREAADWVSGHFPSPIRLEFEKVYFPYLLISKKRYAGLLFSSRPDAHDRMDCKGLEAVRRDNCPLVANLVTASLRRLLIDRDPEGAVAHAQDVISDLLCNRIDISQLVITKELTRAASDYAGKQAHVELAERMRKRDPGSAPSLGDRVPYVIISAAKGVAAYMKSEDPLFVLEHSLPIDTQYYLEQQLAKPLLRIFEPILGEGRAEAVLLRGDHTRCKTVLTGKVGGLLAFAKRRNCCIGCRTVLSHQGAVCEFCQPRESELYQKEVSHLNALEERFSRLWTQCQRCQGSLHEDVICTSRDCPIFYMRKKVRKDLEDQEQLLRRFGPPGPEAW
Chain of UniProt Q13362 (Q13362 whole entry, looked up): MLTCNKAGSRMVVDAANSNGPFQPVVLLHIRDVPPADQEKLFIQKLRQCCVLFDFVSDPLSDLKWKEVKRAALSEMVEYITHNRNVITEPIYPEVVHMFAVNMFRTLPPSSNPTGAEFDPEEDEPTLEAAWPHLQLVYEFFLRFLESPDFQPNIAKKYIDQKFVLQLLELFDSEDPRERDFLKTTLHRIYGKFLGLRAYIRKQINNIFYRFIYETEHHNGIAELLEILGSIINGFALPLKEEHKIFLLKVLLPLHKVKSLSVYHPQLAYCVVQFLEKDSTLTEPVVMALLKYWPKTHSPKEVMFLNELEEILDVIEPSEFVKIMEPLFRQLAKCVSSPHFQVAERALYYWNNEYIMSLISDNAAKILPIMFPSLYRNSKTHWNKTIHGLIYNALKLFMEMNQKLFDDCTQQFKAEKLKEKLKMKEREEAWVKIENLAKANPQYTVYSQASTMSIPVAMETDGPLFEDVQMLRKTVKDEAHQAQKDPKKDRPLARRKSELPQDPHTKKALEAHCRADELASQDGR
Chain of UniProt Q8NEB9 (Q8NEB9 whole entry, looked up): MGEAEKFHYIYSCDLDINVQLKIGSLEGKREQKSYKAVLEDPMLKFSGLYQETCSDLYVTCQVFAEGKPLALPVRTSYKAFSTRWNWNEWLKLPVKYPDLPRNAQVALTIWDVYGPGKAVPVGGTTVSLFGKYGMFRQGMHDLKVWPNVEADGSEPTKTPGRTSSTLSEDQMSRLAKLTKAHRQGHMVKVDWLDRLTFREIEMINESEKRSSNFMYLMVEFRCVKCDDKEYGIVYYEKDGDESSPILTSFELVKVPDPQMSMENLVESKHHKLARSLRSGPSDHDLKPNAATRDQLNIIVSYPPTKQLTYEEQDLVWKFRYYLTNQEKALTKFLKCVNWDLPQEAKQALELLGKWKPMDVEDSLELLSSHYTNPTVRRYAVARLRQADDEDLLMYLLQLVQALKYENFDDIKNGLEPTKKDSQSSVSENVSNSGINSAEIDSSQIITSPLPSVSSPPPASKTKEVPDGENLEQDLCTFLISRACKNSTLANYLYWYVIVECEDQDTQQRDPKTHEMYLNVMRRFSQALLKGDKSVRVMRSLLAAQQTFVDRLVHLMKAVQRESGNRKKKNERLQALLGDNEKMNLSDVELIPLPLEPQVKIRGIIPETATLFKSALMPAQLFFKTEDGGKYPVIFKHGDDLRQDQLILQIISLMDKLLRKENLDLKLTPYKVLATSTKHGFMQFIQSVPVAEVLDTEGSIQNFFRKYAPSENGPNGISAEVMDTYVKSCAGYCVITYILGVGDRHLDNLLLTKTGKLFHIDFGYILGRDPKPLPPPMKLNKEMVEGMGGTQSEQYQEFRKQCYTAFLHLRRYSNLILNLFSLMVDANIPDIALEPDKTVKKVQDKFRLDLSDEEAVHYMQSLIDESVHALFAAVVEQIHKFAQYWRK
Chain of UniProt Q8N4L2 (Q8N4L2 whole entry, looked up): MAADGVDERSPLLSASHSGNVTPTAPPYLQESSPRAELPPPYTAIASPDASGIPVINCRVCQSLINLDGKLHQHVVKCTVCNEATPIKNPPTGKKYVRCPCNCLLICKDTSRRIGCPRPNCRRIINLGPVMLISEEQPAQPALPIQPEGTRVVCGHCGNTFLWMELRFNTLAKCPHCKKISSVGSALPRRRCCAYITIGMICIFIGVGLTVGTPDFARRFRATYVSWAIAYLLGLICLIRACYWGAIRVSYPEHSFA
Chain of UniProt Q9NR22 (Q9NR22 whole entry, looked up): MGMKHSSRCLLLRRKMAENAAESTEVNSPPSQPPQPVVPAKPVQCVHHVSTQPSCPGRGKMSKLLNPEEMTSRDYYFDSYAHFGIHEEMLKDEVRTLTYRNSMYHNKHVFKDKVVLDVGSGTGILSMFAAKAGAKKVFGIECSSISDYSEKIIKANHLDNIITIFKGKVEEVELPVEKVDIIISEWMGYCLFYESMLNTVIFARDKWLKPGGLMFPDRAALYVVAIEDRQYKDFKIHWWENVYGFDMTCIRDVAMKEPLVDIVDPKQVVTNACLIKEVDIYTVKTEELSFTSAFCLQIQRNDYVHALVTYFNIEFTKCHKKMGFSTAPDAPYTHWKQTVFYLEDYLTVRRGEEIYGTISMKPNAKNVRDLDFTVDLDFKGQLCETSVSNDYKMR
Chain of UniProt Q9UMR5 (Q9UMR5 whole entry, looked up): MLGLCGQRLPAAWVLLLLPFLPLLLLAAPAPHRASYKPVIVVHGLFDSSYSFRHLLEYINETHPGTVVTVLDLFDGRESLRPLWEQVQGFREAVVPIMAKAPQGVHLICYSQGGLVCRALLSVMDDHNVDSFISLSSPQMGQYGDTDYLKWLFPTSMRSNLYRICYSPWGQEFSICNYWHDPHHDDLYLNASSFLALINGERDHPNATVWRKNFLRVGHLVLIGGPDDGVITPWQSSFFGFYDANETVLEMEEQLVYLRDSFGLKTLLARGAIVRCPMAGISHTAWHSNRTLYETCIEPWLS
Chain of UniProt Q9Y3E5 (Q9Y3E5 whole entry, looked up): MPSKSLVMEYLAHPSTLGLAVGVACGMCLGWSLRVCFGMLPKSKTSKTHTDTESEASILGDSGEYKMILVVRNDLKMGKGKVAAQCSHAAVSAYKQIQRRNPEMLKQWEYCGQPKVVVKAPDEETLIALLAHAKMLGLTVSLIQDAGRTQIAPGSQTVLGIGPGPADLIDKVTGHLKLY
Chain of UniProt O43741 (O43741 whole entry, looked up): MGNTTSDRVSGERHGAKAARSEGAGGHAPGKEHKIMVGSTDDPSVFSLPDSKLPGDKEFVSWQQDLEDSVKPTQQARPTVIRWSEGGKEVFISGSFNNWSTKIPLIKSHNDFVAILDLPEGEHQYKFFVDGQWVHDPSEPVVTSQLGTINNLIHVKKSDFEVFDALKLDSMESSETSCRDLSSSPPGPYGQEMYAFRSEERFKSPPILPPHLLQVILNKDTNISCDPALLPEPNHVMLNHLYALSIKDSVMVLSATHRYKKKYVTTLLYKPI

| Target | log2 fold change [1] | log2 fold change [2] | log2 fold change [3] | log2 fold change [4] | log2 fold change [5] | log2 fold change [6] | log2 fold change [7] | log2 fold change [8] | log2 fold change [9] | log2 fold change [10] |
| --- | --- | --- | --- | --- | --- | --- | --- | --- | --- | --- |
| PPP2R5C isoform 5 (UniProt Q13362) | -0.024 | 0.005 | -0.168 | -0.026 | -0.227 | 0.026 | 0.031 | -0.06 | -0.099 | 0.042 |
| PRKCB isoform 2 (UniProt P05771) | -0.037 | 0.025 | -0.022 | -0.3 (active) | -0.054 | 0.034 | 0.04 | 0 | -0.051 | 0.054 |
| PRPF3 (UniProt O43395) | 0.048 | 0.072 | -0.044 | -0.201 | -0.114 | -0.152 | -0.149 | 0.018 | -0.011 | 0.118 |
| PTRH2 (UniProt Q9Y3E5) | -0.022 | 0.017 | 0.039 | -0.011 | -0.004 | 0.046 | 0.044 | -0.019 | 0.042 | -0.009 |
| PRMT8 (UniProt Q9NR22) | 0.002 | 0.032 | -0.036 | 0.048 | -0.064 | 0.02 | 0.064 | -0.066 | -0.136 | 0.035 |
| POMK (UniProt Q9H5K3) | -0.057 | 0.067 | -0.032 | -0.029 | -0.05 | 0.016 | 0 | 0.034 | -0.044 | -0.126 |
| PRMT7 (UniProt Q9NVM4) | -0.114 | -0.086 | -0.002 | -0.047 | -0.213 | -0.01 | -0.038 | 0.124 | -0.116 | 0.092 |
| POLD1 (UniProt P28340) | -0.055 | 0.023 | -0.03 | -0.006 | -0.049 | -0.052 | 0.063 | 0.01 | -0.066 | 0.006 |
| PIP4P2 (UniProt Q8N4L2) | -0.083 | -0.111 | 0.013 | -0.003 | 0.055 | -0.026 | -0.03 | 0.014 | 0.024 | 0.005 |
| PSMC5 (UniProt P62195) | 0.078 | 0.035 | -0.041 | 0.035 | 0.033 | -0.014 | -0.113 | -0.006 | 0.09 | -0.014 |
| PPT2 isoform 3 (UniProt Q9UMR5) | -0.301 (active) | -0.013 | 0.031 | 0.013 | 0.055 | -0.045 | 0.07 | 0.037 | 0.013 | 0.034 |
| PPOX (UniProt P50336) | -0.031 | -0.013 | 0.494 | 0.027 | 0.208 | -0.015 | 0.192 | 0.086 | 0.08 | 0 |
| PBX2 (UniProt P40425) | 0.019 | 0.042 | -0.057 | -0.071 | -0.202 | -0.034 | 0.013 | -0.091 | -0.116 | 0.027 |
| PDCD6IP (UniProt Q8WUM4) | 0.042 | 0.157 | -0.116 | -0.205 | -0.283 | 0.069 | 0.016 | 0.068 | -0.221 | 0.105 |
| PJA2 (UniProt O43164) | -0.121 | -0.072 | 0.023 | -0.021 | 0.036 | -0.04 | -0.06 | 0.008 | 0.071 | 0.018 |
| PYGB (UniProt P11216) | -0.317 (active) | 0 | -0.358 (active) | 0.02 | -0.042 | -0.032 | 0.026 | -0.007 | 0.035 | 0.014 |
| PPIL2 (UniProt Q13356) | -0.008 | 0.032 | -0.056 | -0.086 | -0.127 | 0.068 | 0.03 | 0.046 | -0.142 | 0.011 |
| PRIM2 (UniProt P49643) | 0.007 | -0.019 | -0.063 | -0.06 | -0.128 | 0.021 | 0.015 | 0.046 | -0.018 | 0.101 |
| PCYT1B (UniProt Q9Y5K3) | -0.193 | -0.068 | -1.28 (active) | -0.105 | -0.142 | -0.089 | -0.024 | -0.037 | -0.053 | 0.168 |
| PRCP (UniProt P42785) | -0.209 | -0.018 | 0.011 | 0.009 | -0.021 | -0.009 | 0.02 | 0.008 | 0.055 | 0.057 |
| PRPSAP2 (UniProt O60256) | -0.034 | 0.124 | -0.024 | 0.064 | -0.028 | -0.005 | -0.037 | -0.018 | 0.023 | -0.008 |
| POLR2G (UniProt P62487) | -0.048 | -0.038 | 0.012 | 0.188 | 0.054 | 0.202 | 0.009 | 0.002 | 0 | 0.065 |
| PPP2R5E (UniProt Q16537) | -0.023 | -0.058 | -0.11 | 0.057 | -0.074 | -0.059 | -0.049 | -0.037 | -0.159 | 0.018 |
| PELO (UniProt Q9BRX2) | 0.068 | 0.155 | -0.021 | -0.067 | -0.054 | -0.02 | 0.042 | 0.061 | -0.136 | -0.111 |
| PYGL (UniProt P06737) | -0.218 | 0.006 | -0.202 | 0.036 | -0.027 | -0.035 | 0.001 | -0.005 | 0.016 | 0.052 |
| PSMC2 (UniProt P35998) | 0.081 | 0.029 | -0.019 | 0.044 | 0.034 | -0.018 | -0.126 | -0.013 | 0.113 | -0.031 |
| POLR2K (UniProt P53803) | -0.052 | -0.057 | -0.021 | 0.029 | 0.081 | 0.089 | 0.006 | 0.019 | -0.036 | -0.008 |
| PAK4 (UniProt O96013) | -0.072 | 0.011 | -0.016 | 0.352 (active) | -0.068 | 0.01 | 0.04 | 0.007 | 0.015 | -0.092 |
| PIK3C3 (UniProt Q8NEB9) | 0.065 | -0.011 | 0.043 | -0.039 | -0.04 | 0.202 | -0.035 | -0.006 | 0.047 | 0.042 |
| PRKAB2 (UniProt O43741) | 0.027 | -0.01 | -0.022 | -0.184 | -0.16 | 0.082 | 0.142 | -0.034 | -0.046 | -0.02 |
